Measurements published in PubChem BioAssay (Tox21).
“And” between values parts separate entries of the source, which are not always exact repeats. Identical values can stand only once. Records with an inconclusive call do not appear. Entries that show only a call come without a potency. A structure can be active in one record and inactive in another. The source made the active and inactive calls. Unless noted, calls come from the whole dose curve.

Tests used:
[1] = qHTS assay to identify small molecule agonists of the sonic hedgehog signaling (Shh) pathway (AID 1259368);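 note: NIH/3T3-derived 3T3Gli1-Luc cells carrying a stable Gli1-driven firefly luciferase reporter; series mostly up to about 92 µM; nearly all actives have a fitted effect of over 15% in size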
Summary of the method: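 3T3Gli1-Luc (NIH/3T3 clone, stable Gli1-Luc); 4 hr pre-incubation, then cpd in DMSO 24 hr, 37 C/5% CO2; luciferase reagent 30 min RT; luminescence.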

[2] = qHTS assay to identify small molecule antagonists of the sonic hedgehog signaling (Shh) pathway (AID 1259369); note: nearly all actives have a fitted effect of over 45% in size; note: potency is the fitted concentration of half-maximal effect
Summary of the method: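 3T3Gli1-Luc, conditioned-medium-stimulated, 24hr cpd, 37C/5% CO2; Gli1-driven firefly Luc luminescence after 30min RT with luciferase reagent. Cells plated 4hr before cpd.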

[3] = molecular target: Estrogen receptor beta (Homo sapiens) (UniProt Q92731); experiment: qHTS assay to identify small molecule agonists of the estrogen receptor beta (ER-beta) signaling pathway (AID 1259377; active = well fitted activation curve with a large enough effect in the signal ratio in the repeat runs, not every such curve was filed as active; the % refers to the signal ratio; note: potency is the fitted concentration of half-maximal effect)
Chain of Estrogen receptor beta (Homo sapiens) (Q92731 whole entry, looked up): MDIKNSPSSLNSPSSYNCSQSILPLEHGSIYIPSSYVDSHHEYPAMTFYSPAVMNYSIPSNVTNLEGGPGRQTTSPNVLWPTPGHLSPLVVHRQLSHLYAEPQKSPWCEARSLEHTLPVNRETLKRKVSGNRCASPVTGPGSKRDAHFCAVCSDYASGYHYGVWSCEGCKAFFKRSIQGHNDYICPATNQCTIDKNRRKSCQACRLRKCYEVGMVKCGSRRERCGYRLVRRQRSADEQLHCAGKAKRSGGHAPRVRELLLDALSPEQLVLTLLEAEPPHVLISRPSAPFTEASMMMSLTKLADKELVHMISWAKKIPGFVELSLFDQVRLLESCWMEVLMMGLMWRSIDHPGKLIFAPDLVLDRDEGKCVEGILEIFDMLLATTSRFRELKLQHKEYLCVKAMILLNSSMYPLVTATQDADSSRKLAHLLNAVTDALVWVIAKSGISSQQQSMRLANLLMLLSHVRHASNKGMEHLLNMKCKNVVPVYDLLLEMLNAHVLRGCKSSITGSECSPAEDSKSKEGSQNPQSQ
Summary of the method: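 ER-beta-UAS-bla HEK293T cells in medium with 2% charcoal-stripped FBS were exposed to compounds for 16 h at 37C. Beta-lactamase reporter activity was read as fluorescence after 2 h with LiveBLAzer B/G FRET substrate at room temperature.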

[4] = molecular target: Estrogen receptor beta (Homo sapiens) (UniProt Q92731); experiment: qHTS assay to identify small molecule antagonists of the estrogen receptor beta (ER-beta) signaling pathway (AID 1259378; active = well fitted inhibition curve with a large enough effect in the signal ratio in the repeat runs, not every such curve was filed as active; the % refers to the signal ratio)
Summary of the method: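 Antagonist mode: compounds added to beta-lactamase reporter HEK293T ER-beta-UAS cells stimulated with E2 (1nM final), 16 hr at 37C. LiveBLAzer B/G FRET substrate, 2 hours room temperature, fluorescence read-out.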

[5] = qHTS assay to identify small molecule agonists of the androgen receptor (AR) signaling pathway in the presence of an antagonist - cell viability counter screen (AID 1259379; active = well fitted curve in the direction sought with a large enough effect in the repeat runs; an effect the other way counts as inactive or inconclusive;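 note: MDA-kb2 human breast cancer cells carrying an MMTV luciferase reporter; series mostly up to about 92 µM; nearly all actives have a fitted effect of over 25% in size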)
Summary of the method: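 Cells: MDA-kb2 (MMTV-luc, AR and GR elements), 3,000/well, 5 hr settle. Added: nilutamide 3.0uM final, then compounds (15 conc.). Incubation: 16 hr, 37C, no CO2. Read-out: CellTiter-Fluor, 1 hr, fluorescence.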

[6] = qHTS assay to identify small molecule agonists of the estrogen receptor beta (ER-beta) signaling pathway - cell viability counter screen (AID 1259380; active = well fitted curve in the direction sought with a large enough effect in the repeat runs; an effect the other way counts as inactive or inconclusive; note: nearly all actives have a fitted effect of over 30% in size; note: potency is the fitted concentration of half-maximal effect)
Summary of the method: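 HEK293T ER-beta-UAS-bla; 2% CS-FBS; 6 hr pre-plate, 16 hr cpd at 37C/5% CO2; LiveBLAzer read first, then CellTiter-Glo 30 min RT, luminescence.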

[7] = molecular target: Androgen receptor (Homo sapiens) (UniProt P10275); experiment: qHTS assay to identify small molecule agonists of the androgen receptor (AR) signaling pathway in the presence of an antagonist (AID 1259381); note: nearly all actives have a fitted effect of over 15% in size
Chain of Androgen receptor (Homo sapiens) (P10275 whole entry, looked up): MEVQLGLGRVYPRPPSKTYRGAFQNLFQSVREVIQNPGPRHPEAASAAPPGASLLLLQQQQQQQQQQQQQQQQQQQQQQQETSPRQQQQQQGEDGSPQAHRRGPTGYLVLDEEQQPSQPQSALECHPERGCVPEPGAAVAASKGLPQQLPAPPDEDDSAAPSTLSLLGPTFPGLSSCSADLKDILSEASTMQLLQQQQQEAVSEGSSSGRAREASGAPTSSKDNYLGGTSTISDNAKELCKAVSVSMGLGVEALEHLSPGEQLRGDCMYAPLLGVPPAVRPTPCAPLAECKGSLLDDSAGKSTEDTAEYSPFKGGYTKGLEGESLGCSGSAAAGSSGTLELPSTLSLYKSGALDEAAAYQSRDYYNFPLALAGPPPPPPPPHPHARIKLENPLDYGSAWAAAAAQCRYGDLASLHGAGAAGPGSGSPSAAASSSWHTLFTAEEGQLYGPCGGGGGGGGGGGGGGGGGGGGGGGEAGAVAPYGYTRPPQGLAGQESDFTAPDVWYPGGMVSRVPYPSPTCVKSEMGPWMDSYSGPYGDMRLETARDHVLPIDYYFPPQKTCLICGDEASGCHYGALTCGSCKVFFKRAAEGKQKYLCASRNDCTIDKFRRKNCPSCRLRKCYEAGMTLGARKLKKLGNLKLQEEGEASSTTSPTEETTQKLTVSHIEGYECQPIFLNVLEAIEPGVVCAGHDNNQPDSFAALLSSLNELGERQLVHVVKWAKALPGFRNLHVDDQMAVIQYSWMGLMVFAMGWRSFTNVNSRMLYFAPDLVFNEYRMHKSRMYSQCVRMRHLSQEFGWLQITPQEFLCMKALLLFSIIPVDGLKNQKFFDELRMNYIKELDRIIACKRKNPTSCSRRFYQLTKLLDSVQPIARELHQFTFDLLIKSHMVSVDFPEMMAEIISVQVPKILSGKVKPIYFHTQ
Summary of the method: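 MDA-kb2 cells, 3,000/well, rested 5hr at 37C/0% CO2 → nilutamide 3.0uM final or buffer → compounds, 15 conc. → 16hr at 37C → ONE-Glo, 30min RT → luminescence.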

[8] = qHTS assay to identify small molecule antagonists of the estrogen receptor beta (ER-beta) signaling pathway - cell viability counter screen (AID 1259382; active = well fitted curve in the direction sought with a large enough effect in the repeat runs; an effect the other way counts as inactive or inconclusive; note: nearly all actives have a fitted effect of over 55% in size; note: potency is the fitted concentration of half-maximal effect)
Summary of the method: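 Cells: ER-beta-UAS-bla HEK293T, 2,000/well, 2% CS-FBS, 6 hr settle. Cpd + E2 (1nM final), 16 hr, 37C/5% CO2. Bla FRET substrate 2 hr RT, then CellTiter-Glo 30 min RT, luminescence.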

[9] = molecular target: Estrogen receptor (Homo sapiens) (UniProt P03372); experiment: qHTS assay to identify small molecule agonists of the estrogen receptor alpha (ER-alpha) signaling pathway in the presence of an antagonist (AID 1259383); note: top concentration of the series differs between compounds; nearly all actives have a fitted effect of over 15% in size
Chain of Estrogen receptor (Homo sapiens) (P03372 whole entry, looked up): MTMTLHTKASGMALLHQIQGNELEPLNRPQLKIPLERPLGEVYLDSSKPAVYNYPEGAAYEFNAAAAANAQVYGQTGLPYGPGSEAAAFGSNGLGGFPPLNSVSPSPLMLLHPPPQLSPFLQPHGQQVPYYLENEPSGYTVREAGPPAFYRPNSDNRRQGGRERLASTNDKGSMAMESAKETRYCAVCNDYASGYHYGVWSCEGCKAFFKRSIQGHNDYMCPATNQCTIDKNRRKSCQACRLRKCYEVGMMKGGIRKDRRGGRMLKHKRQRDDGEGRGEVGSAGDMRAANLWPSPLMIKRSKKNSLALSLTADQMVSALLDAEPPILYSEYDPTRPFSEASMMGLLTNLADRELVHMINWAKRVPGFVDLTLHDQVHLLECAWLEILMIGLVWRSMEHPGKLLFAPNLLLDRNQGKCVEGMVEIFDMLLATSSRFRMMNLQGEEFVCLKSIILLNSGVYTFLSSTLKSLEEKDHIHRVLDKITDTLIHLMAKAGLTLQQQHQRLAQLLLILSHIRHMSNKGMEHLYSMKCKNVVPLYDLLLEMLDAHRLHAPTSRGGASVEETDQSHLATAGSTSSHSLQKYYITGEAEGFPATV
Summary of the method: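 VM7Luc4E2, endog. ER-alpha + 4×ERE-luc; charcoal-stripped FBS, phenol red-free, 5 d; 24hr plating; +10.0nM ICI-182,780 (final); cpds 15 conc, 22hr, 37C/5% CO2; ONE-Glo luminescence.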

[10] = qHTS assay to identify small molecule agonists or antagonists of the thyroid stimulating hormone receptor (TSHR) signaling pathway - wild type cell line counter screen (AID 1259384)
Summary of the method: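 Counter screen in untransfected Hek293: compounds (15-point titration, triplicate) plus phosphodiesterase inhibitor Ro20-1724 added after 18 h plating; 30 min RT. Intracellular cAMP via competitive d2/cryptate immunoassay, 1 h incubation.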

| Compound | outcome [1] | Potency [2] | Potency [3] | outcome [4] | Potency [5] | Potency [6] | Potency [7] | Potency [8] | Potency [9] | outcome [10] |
| --- | --- | --- | --- | --- | --- | --- | --- | --- | --- | --- |
| CC(Cc1ccccc1)NCCCCl (stereo not drawn) | inactive | inactive | inactive | inactive | inactive | inactive | inactive | inactive | inactive | inactive |
| S=C=S | inactive | inactive | inactive | inactive | inactive | inactive |  | inactive | inactive | inactive |
| CCN[C@@H](C)Cc1ccccc1 | inactive | inactive | inactive | inactive | inactive | inactive | inactive | inactive | inactive | inactive |
| CCOC(=O)c1ncn2c1CN(C)C(=O)c1c(I)cccc1-2 | inactive | inactive | inactive | inactive | inactive | inactive |  | inactive | inactive | inactive |
| O=C(Cl)C(Cl)Cl | inactive | inactive | inactive | inactive | inactive | inactive |  | inactive | inactive | inactive |
| CC(C)(O)C(Cl)(Cl)Cl | inactive | inactive | inactive | inactive | inactive | inactive |  | inactive | inactive | inactive |
| BrCC1CO1 (stereo not drawn) | inactive | inactive | inactive | inactive | inactive | inactive |  | inactive | inactive |  |
| CCCOC(=O)c1cncn1C(C)c1ccccc1 (stereo not drawn) | inactive | inactive | inactive | inactive | inactive | inactive | inactive | inactive | inactive | inactive |
| CC(C)N(Cc1ccccc1)C(=O)C(C)(C)C | inactive | inactive | inactive | inactive | inactive | inactive | inactive | inactive |  | inactive |
| OP(O)c1ccccc1 | inactive | inactive | inactive | inactive | inactive | inactive | inactive | inactive | inactive | inactive |
| CCN(CCO)CCn1c(Cc2ccccc2)nc2c1c(=O)n(C)c(=O)n2C | inactive | inactive | inactive | inactive | inactive | inactive |  | inactive | inactive | inactive |
| COc1ccc(C=O)cc1O | inactive | inactive | inactive | inactive | inactive | inactive | inactive | inactive | inactive | inactive |
| OCC(Cl)CCl (stereo not drawn) | inactive | inactive | inactive | inactive | inactive | inactive |  | inactive | inactive |  |
| C[C@H](CN1CCOCC1)C(C(=O)N1CCCC1)(c1ccccc1)c1ccccc1 | inactive | inactive | inactive | inactive | inactive | inactive | inactive | inactive | inactive |  |
| O=C(NC(O)C(Cl)(Cl)Cl)NC(O)C(Cl)(Cl)Cl (stereo not drawn) | inactive | inactive | inactive | inactive | inactive | inactive |  | inactive | inactive |  |
| N[C@@H](Cc1ccc(Oc2cc(I)c(O)c(I)c2)c(I)c1)C(=O)O | inactive | inactive | inactive | inactive | inactive | inactive |  | inactive | inactive |  |
| CC(C)(C1CCC(O)CC1)C1CCC(O)CC1 (stereo not drawn) | inactive | inactive | 21.7 µM (active) | inactive | inactive | inactive |  | inactive | inactive |  |
| ClC1=C(Cl)C2(Cl)C(CBr)CC1(Cl)C2(Cl)Cl (stereo not drawn) | inactive | inactive | inactive | inactive | inactive | inactive |  | inactive | inactive | inactive |
| O=C/C=C/c1ccco1 | inactive | inactive | inactive | inactive | inactive | inactive | inactive | inactive | inactive |  |
| Cc1ccc2cc(C)ccc2c1 | inactive | inactive | inactive | inactive | inactive | inactive |  | inactive |  |  |
| CC(C)(C)C(=O)Cl | inactive | inactive | inactive | inactive | inactive | inactive |  | inactive | inactive | inactive |
| CCN(CC)C1CCCCC1 | inactive | inactive | inactive | inactive | inactive | inactive | inactive | inactive | inactive |  |
| CCC(CC)(CNC(=O)CCCO)c1cccc(OC)c1 | inactive | inactive | inactive | inactive | inactive | inactive | inactive | inactive | inactive | inactive |
| C=C(C)[C@H]1CN[C@H](C(=O)O)[C@H]1CC(=O)O | inactive | inactive | inactive | inactive | inactive | inactive |  | inactive | inactive | inactive |
| CCNP(=S)(OC)O/C(C)=C/C(=O)OC(C)C (stereo not drawn) | inactive | inactive | inactive | inactive | inactive | inactive |  | inactive | inactive |  |
| COc1ccc(CN2CCNCC2)c(OC)c1OC | inactive | inactive | inactive | inactive | inactive | inactive |  | inactive | inactive |  |
| C#CC(C)(C)O | inactive | inactive | inactive | inactive | inactive | inactive |  | inactive |  |  |
| C=CC(=O)OCCN(C)C | inactive | inactive | inactive | inactive | inactive | inactive |  | inactive |  |  |

| Compound | outcome [1] | Potency [2] | Potency [3] | outcome [4] | Potency [5] | Potency [6] | Potency [7] | Potency [8] | Potency [9] | outcome [10] |
| --- | --- | --- | --- | --- | --- | --- | --- | --- | --- | --- |
| CC[C@@H](CO)NC(=O)[C@@H]1C=C2c3cccc4[nH]cc(c34)C[C@H]2N(C)C1 | inactive | inactive | inactive | inactive | inactive | inactive | inactive | inactive | inactive | inactive |
| CC[C@@H](CO)NC(=O)[C@@H]1C=C2c3cccc4c3c(cn4C)C[C@H]2N(C)C1 | inactive | inactive | inactive | inactive | inactive | inactive |  | inactive | inactive |  |
| N#CN | inactive | inactive | inactive | inactive | inactive | inactive |  | inactive | inactive |  |
| C[N+]1(C)CCCCC1 | inactive | inactive | inactive | inactive | inactive | inactive | inactive | inactive |  | inactive |
| N[C@@H]1C[C@H]1c1ccccc1 | inactive | inactive | inactive | inactive | inactive | inactive | inactive | inactive | inactive | inactive |
| CN(C)CCc1c[nH]c2cccc(OP(=O)(O)O)c12 | inactive | inactive | inactive | inactive | inactive | inactive |  | inactive | inactive |  |
| CC[C@H](N)c1ccccc1 | inactive | inactive | inactive | inactive | inactive | inactive |  | inactive | inactive | inactive |
| CCCCCCCCBr | inactive | inactive | inactive | inactive | inactive | inactive |  | inactive |  | inactive |
| CC(O)CCl (stereo not drawn) | inactive | inactive | inactive | inactive | inactive | inactive |  | inactive | inactive | inactive |
| NCCOS(=O)(=O)O | inactive | inactive | inactive | inactive | inactive | inactive |  | inactive | inactive | inactive |
| CC(=NC#N)N(C)Cc1ccc(Cl)nc1 | inactive | inactive | inactive | inactive | inactive | inactive |  | inactive |  | inactive |
| COP(=O)(OC)O/C(C)=C/C(=O)N(C)C | inactive | inactive | inactive | inactive | inactive | inactive |  | inactive | inactive | inactive |
| C=CC=O | inactive | inactive | inactive | inactive | inactive | inactive |  | inactive |  | inactive |
| COc1cccc(C=O)c1 | inactive | inactive | inactive | inactive | inactive | inactive |  | inactive | inactive | inactive |
| O=C(Cl)OCc1ccccc1 | inactive | inactive | inactive | inactive | inactive | inactive |  | inactive | inactive | inactive |
| O=C1CCCCC1Cl (stereo not drawn) | inactive | inactive | inactive | inactive | inactive | inactive |  | inactive |  | inactive |
| O=C(O)c1c(Cl)ccc2cc(Cl)cnc12 | inactive | inactive | inactive | inactive | inactive | inactive |  | inactive | inactive | inactive |
| c1cncc([C@@H]2CCCCN2)c1 | inactive | inactive | inactive | inactive | inactive | inactive |  | inactive | inactive | inactive |
| CCN(CCO)CCO | inactive | inactive | inactive | inactive | inactive | inactive |  | inactive | inactive | inactive |
| O=P(O)(O)CN(CP(=O)(O)O)CP(=O)(O)O | inactive | inactive | inactive | inactive | inactive | inactive |  | inactive | inactive | inactive |
| CC(=O)CN(CC(C)=O)N=O | inactive | inactive | inactive | inactive | inactive | inactive |  | inactive | inactive | inactive |
| C1CN2CCC1CC2 | inactive | inactive | inactive | inactive | inactive | inactive |  | inactive | inactive | inactive |
| CCOC(=O)C(Cl)Cc1cc(-n2nc(C)n(C(F)F)c2=O)c(F)cc1Cl (stereo not drawn) | inactive | inactive | inactive | inactive | inactive | inactive |  | inactive | inactive | inactive |
| COc1ccccc1OC | inactive | inactive | inactive | inactive | inactive | inactive |  | inactive | inactive | inactive |
| C=CC1(C)OC(=O)N(c2cc(Cl)cc(Cl)c2)C1=O (stereo not drawn) | inactive | 21.6 µM (active) and inactive | inactive | inactive | inactive | 27.1 µM (active) and 21.7 µM (active) |  | 54.2 µM (active) and inactive | inactive | inactive |
| C=CCCC#N | inactive | inactive | inactive | inactive | inactive | inactive |  | inactive | inactive | inactive |
| C/C=C/CC#N | inactive | inactive | inactive | inactive | inactive | inactive |  | inactive | inactive | inactive |
